# miR-21 act: qHTS Assay for Modulators of miRNAs and/orActivators of miR-21; HeLa miR-21 FLuc reporter, luciferase, 48 h; 340,000 tested, under 10 active; AID 2288, 2010; Potency, µM (series often up to 38.3 µM), inactives show at the highest dose activity change, positive = activation, usual class: activators;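 note: % of control where 0% means no effect; miR-21 action dims this reporter so a rising signal means less miR-21 action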
#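 HeLa cells endogenously expressing miR-21, stably carrying CMV-driven firefly luciferase with a downstream miR-21 binding site, 2000 cells/well. Titrations up to approximately 40 uM, 48 hours; luciferase luminescence read.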
# ClpP mod: qHTS Assay for Activators of ClpP. ATP-dependent Clp protease proteolytic subunit (Bacillus subtilis (strain 168)), P80244. actives 1.9% (n = 340,000). AID 651965, 2013. purified B. subtilis ClpP, FRET peptide cleavage, 20 min. Potency, µM (highest dose often 57.5 µM), without a hit: at the highest dose activity change, negative = active; active = well fitted falling curve with a large enough effect; inconclusive = small, poorly fitted or top-dose-only effect; inactive = no such curve, though single readings can be large or run the other way; note: potency is the fitted concentration of half-maximal effect; the source files actives as falling curves though it sought activators and does not explain the sign; nearly all actives have a fitted effect of over 65% in size
# Target sequence (P80244 whole entry, looked up): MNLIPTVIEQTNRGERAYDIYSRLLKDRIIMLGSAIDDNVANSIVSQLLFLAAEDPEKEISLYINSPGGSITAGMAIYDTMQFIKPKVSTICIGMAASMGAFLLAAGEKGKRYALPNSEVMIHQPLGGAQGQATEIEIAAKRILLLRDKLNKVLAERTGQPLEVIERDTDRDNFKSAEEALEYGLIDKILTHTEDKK
#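 FRET quenching reversal measured ClpP activation: 10 microg/mL B. subtilis ClpP at pH 8 with the FRET-FV decapeptide, read at 430 nm after 320 nm excitation. The 20-min minus 0-min signal was scaled between DMSO/no-enzyme wells and ADEP (5.8 microM final).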
# A549 tox: Nrf2 qHTS screen for inhibitors: counterscreen for cytotoxicity; A549 ARE-Fluc cells, CellTiter-Fluor viability, 18-24 h; Potency, µM (series often up to 46 µM), for the others: top-dose activity change, negative = cytotoxicity, usual class: inhibitors; actives 0.16% (n = 390,000); note: potency is the fitted concentration of half-maximal effect; % is set by controls: 0 for no effect and ±100 for the full control effect
#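 A549 ARE-Fluc cells in 5% FBS OPTI-MEM, 5000 cells/well, rested 2 h then exposed to compounds in concentration-response for 18-24 h at 37 °C. Viability by CellTiter-Fluor fluorescence (Ex 405/Em 525) after 30 min; luciferase luminescence (BugLite, 15 min, RT) read afterwards.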
# TCR act: Activators of T cell receptors: qHTS campaign; primary human leukocytes, anti-CD3, IL-2 HTRF, 48 h; AID 504894, 2011; Potency, µM (series often up to 9.22 µM), for inactives: top-dose activation of IL-2 secretion, most hits filed as activators; 330,000 tested, under 10 active; note: % of control where 0% means no effect
#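 48 hr co-incubation of compounds, a-CD3 beads and primary human leukocytes; IL-2 quantified homogeneously by HTRF with anti-IL-2 K and d2 conjugates.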
# Nrf2 activator: qHTS of Nrf2 Activators; actives 0.31% (n = 410,000); AREc32 ARE-luciferase reporter (MCF7-derived line), luminescence, 24 h; Potency, µM (highest dose often 46.1 µM), inactives show top-dose activation, most hits filed as activators; AID 624171, 2012; note: potency is the fitted concentration of half-maximal effect; % of control where 0% means no effect; nearly all actives have a fitted effect of over 65% in size
#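 ARE-driven firefly luciferase activity in AREc32 cells measured after a 24 hr compound exposure at 37 deg C, using Steady-Glo reagent and a 30 min room-temperature hold.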
# Nrf2 block: Nrf2 qHTS screen for inhibitors; A549 ARE-Fluc reporter, luciferase luminescence, 18-24 h; Potency, µM (titrated, usually from 46 µM), inactives show at the highest dose activity change, negative = inhibition, actives largely listed as inhibitors; actives 2.1% (n = 360,000); AID 504444, 2011; note: potency is the fitted concentration of half-maximal effect; % is set by controls: 0 for no effect and ±100 for the full control effect; nearly all actives have a fitted effect of over 60% in size
#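 Nrf2 function is reported as luminescence of an ARE-controlled luciferase in A549 cells. Compounds were tested at several concentrations, and a CellTiter-Fluor read on the same wells flagged cytotoxicity.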
# * = called active by the depositor; u = inconclusive; x = no result shown; ! = repeats disagree; [ ] = dose if it differs, or a comment. Rows were chosen to be rich in hits. Some 3.7% of all compounds tested hit in one or more screens of this group. Unless noted, calls come from the whole dose curve; as a rule, active = well fitted curve in the direction sought with a large enough effect; inconclusive = small, poorly fitted or top-dose-only effect, or another doubt; inactive = no such curve, though single readings can be large; an effect the other way counts as inactive or inconclusive.
SMILES,miR-21 act,ClpP mod,A549 tox,TCR act,Nrf2 activator,Nrf2 block
O=c1oc2ccccc2cc1-c1nc2c(s1)CCc1ccccc1-2,-7%,-3%,u,-7%[46.1 µM],4µM*,u
CCN(CC)c1ccc(NC2=C(Cl)C(=O)c3ccccc3C2=O)cc1,-50%,0%,21µM*,-1%[46.1 µM],u,u
CC(C)c1nc(NCC2CCCO2)c(C#N)c2c1COC(C)(C)C2 (stereo unspecified),-18%,28µM*,-2%,-3%,0%,-11%
Cc1ccc(NS(=O)(=O)c2ccc3c(c2)CC(=O)N3C)cc1C,x,x,4%,x,x,u
O=C1N/C(=C\c2ccccc2)c2ccccc21,-19%,u,13%[1.84 µM],x,8.9µM*,u
Cc1ccc(NC2=C(Cl)C(=O)c3ccccc3C2=O)cc1,-51%,1%,u,0%[46.1 µM],u,23%
Cc1ccc(-n2c(=O)c3sc4ccccc4c3n(C)c2=O)cc1F,-2%,4%,1%,x,0%,u
Cc1cc(=O)oc2cc(OC(C)C(=O)Nc3ccc(C(N)=O)cc3)ccc12 (stereo unspecified),x,4%,14%,x,3%,u
COc1cc(/C=C/C(=O)OCC(=O)NCC(=O)Nc2cccc(C)c2C)ccc1OC(F)F,x,4%,-7%,-1%,0%,16%
O=C1NC(=S)S/C1=C\c1cc2ccccc2nc1N1CCCCC1,-6%,x,-28%,-4%,-1%,21µM*
Cc1nnc(NC(=O)CSc2ncnc3c2cnn3-c2ccccc2C)s1,1%,1%,-2%,9%,0%,u
Cc1ccc(C(=O)Nc2ccc3oc(-c4ccccc4C)nc3c2)cc1,0%,4%,-13%,x,4%,6.5µM*
CSc1ccc(NC(=O)N2CCC(C(=O)c3ccc(F)cc3)CC2)cc1,10%,x,-8%,2%,2%,16µM*
Cn1c(CCN2CCN(c3ccccn3)CC2)nc2cc(NC(=O)COc3ccccc3)ccc21,22%,-2%,-4%,7%,6%,23µM*
COc1ccc(CCNC(=O)c2ccc3c(c2)N(Cc2cc(C)ccc2C)C(=O)c2ccccc2S3=O)cc1OC (stereo unspecified),14%,-6%,-5%,x,1%,10%
O=C(NCCCCc1ccccc1)c1nn(-c2ccccc2)nc1CO,7%,u,-7%,x,-1%,23µM*
CCOc1ccc(-c2nnc(-c3ccco3)o2)cc1OCC,-74%,22µM*,u,-1%,4%,10%
Cc1cc(O)cc(O)c1C(=O)Cc1cscn1,4%,28µM*,0%,-5%,0%,x
C/C(=N\Nc1ccc(Cl)c(C(=O)O)c1)c1ccc(N2CCOCC2)cc1,-62%,x,-3%,-10%,4%,u
CCS(=O)(=O)N1CCN=C1SCc1ccc(F)cc1,-10%,4%,-3%,4%,0%,2%
O=C(NCC1CCCN(Cc2nccs2)C1)c1cccc2ccccc12 (stereo unspecified),-1%,35µM*,-1%,-4%,0%,-13%
N#Cc1ccc(OCC(O)CN2CCN(c3ncc(C(F)(F)F)cc3Cl)CC2)cc1 (stereo unspecified),u,x,-14%,1%,3%,18µM*
Cc1cc(C)c(S(=O)(=O)Nc2cccc3nsnc23)c(C)c1,-1%,-1%,-4%,0%,0%,-26%
O=S1(=O)c2ccccc2N(Cc2cccc(C(F)(F)F)c2)c2ccccc21,28%,u,1%,x,0%,-25%
CC(C)CC(=O)Nc1ccc2oc(-c3ccncc3)nc2c1,-49%,u,-12%,-4%,3%,-8%
SMILES,miR-21 act,ClpP mod,A549 tox,TCR act,Nrf2 activator,Nrf2 block
Cc1nn(C(=O)c2cccc(Cl)c2)c(C)c1S(=O)(=O)N1CCOCC1,-1%,1%,0%,x,-1%,x
O=C(Cc1cccs1)N/N=C/C=C\c1ccco1,9%,x,-5%,6%[46.1 µM],11µM*,u
Cc1ccc(CNC(=O)c2nc(SCc3ccccc3F)ncc2Cl)cc1,5%,-16%,8%,x,1%,2%
O=C(c1ccco1)N1CCCC(N2CCN(c3cccc(C(F)(F)F)c3)CC2)C1 (stereo unspecified),21%,0%,-9%,0%,0%,u
CCOc1ccccc1-c1cc(-c2ccccc2)nc2c1c(=O)n(C)c(=O)n2C,1%,32µM*,u,-5%,2%,9%
CC1C(=O)N(Cc2cn(Cc3ccco3)nn2)CCS(=O)(=O)N1Cc1ccc(-c2ccccc2C(F)(F)F)cc1 (stereo unspecified),x,-2%,x,x,3%,x
Cc1nn(C)c(C)c1CN(C)C(=O)c1cc2n(n1)C(C(F)(F)F)CC(c1cccs1)N2 (stereo unspecified),11%,-7%,-2%,4%,0%,13µM*
Cc1ccc(CNC(=O)C2CCN(C(=O)c3cnn(-c4ccccc4)c3-n3cccc3)CC2)cc1,18%,-2%,-14%,x,4%,u
CCOC(=O)Nc1nnc(-c2ccccc2OC)s1,-46%,3.5µM*,6%,-2%[46.1 µM],8%,u
Fc1ccc2[nH]c3c(NCc4ccco4)ncnc3c2c1,x,4%,-11%,x,x,12µM*
O=[N+]([O-])c1ccc(Cl)c(S(=O)(=O)/N=C(/Sc2ccc(Br)cc2)c2ccccc2)c1,x,0%,-10%,x,x,3%
Cc1nnc2sc(-c3cccc4ccccc34)nn12,-25%,22µM*,-1%,0%,3%,-5%
Cc1cc(C)c(S(=O)(=O)N2CCN(S(=O)(=O)N3CCCCCC3)CC2)c(C)c1,1%,1%,3%,1%,0%,25%
CCOC(=O)CCNC(C)C1COc2ccccc2O1 (stereo unspecified),-3%,6.3µM*,-4%,0%,-1%,13%
COc1cccc(NC(=O)c2ccc(CN3CCc4ccccc4C3)cc2)c1,9%,-5%,0%,-5%,8%,15µM*
c1csc(-c2ccn[nH]2)c1,-4%,-1%,-4%,1%,0%,18%
O=C(NCC1CCCO1)c1ccc(Cl)c(NS(=O)(=O)c2ccc(F)cc2)c1 (stereo unspecified),x,-4%,x,x,0%,x
